Screening results: PubChem BioAssay, The Scripps Research Institute Molecular Screening Center
hgDAF-12 ag – agonists of H. glycines DAF-12 nuclear receptor; HEK293 GAL4-hgDAF12 UAS-luciferase reporter, agonist luminescence; normalized to butyrate control; activation, % at 6.8 µM; actives 1.8% (n = 370,000);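 active = activation above a cutoff set at the mean of all screened compounds plus 3 SD, cut at about 10% in these data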
DAX1 inh-1 – inhibits human nuclear receptor DAX1. P51843. HEK293 Gal4-DAX1 luciferase reporter, luminescence. inhibition, % at 6.75 µM. actives 0.99% (n = 340,000). AID 504766;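 active = inhibition above the mean over all tested compounds plus 3 SD, cut at about 4.2% in these data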;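 also: inhibition shows as a rise in luminescence from relieved DAX1 repression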
ssDAF-12 act – activates DAF-12 receptor from parasite S. stercoralis; HEK293 ssDAF-12/GRIP1 lit1-tk-luc reporter, luminescence; % of 3 µM dafachronic acid response; activation, % at 6.8 µM; actives 1% (n = 370,000);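 active = activation above the mean over all tested compounds plus 3 SD, cut at about 0.9% in these data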
DAX1 inh-2 – DAX1 (NR0B1) inhibition, primary screen; HEK293T StAR-luciferase reporter, SF-1/DAX-1 repression relief; inhibition, % at 6.8 µM; actives 1.1% (n = 370,000);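 active = inhibition above the mean over all tested compounds plus 3 SD, cut at about 3.6% in these data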;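 also: higher inhibition means more luminescence from relief of DAX-1 repression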
hcDAF-12 act – H. contortus DAF-12 activation, primary screen; HEK293 hcDAF-12 lit1-tk-luc reporter, luminescence; 0% DMSO, 100% Δ7-dafachronic acid; activation, % at 6.8 µM; actives 1.4% (n = 370,000);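 active = activation above the mean of all tested compounds plus 3 SD, cut at about 5.5% in these data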
DAX1 inh confirm – confirmation of human DAX1 (NR0B1) inhibitors; shares compounds with DAX1 inh-2; HEK293T StAR-promoter luciferase reporter, SF-1/DAX-1 repression; inhibition, % at 6.8 µM; actives 87% (n = 2,400); AID 652134;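 active = inhibition above the average of every tested compound plus 3 SD, cut at about 3.8% in these data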;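 also: active compounds raise luminescence by relieving repression of the StAR reporter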
Target sequence (P51843 whole entry, looked up): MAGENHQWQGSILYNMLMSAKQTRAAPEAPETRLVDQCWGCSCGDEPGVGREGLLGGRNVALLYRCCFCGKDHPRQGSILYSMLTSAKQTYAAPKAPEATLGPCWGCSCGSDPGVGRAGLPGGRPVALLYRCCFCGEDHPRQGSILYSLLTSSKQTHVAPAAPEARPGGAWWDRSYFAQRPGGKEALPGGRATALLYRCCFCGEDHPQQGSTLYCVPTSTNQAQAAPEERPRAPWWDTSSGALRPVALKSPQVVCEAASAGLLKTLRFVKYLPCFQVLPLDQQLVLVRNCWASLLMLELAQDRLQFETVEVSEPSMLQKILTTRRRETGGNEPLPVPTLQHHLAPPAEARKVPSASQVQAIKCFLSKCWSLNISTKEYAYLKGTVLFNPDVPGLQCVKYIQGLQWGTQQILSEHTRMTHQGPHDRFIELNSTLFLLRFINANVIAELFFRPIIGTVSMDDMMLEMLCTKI
SF1 mutant ctr – nonselective inhibitor or artifact in SF-1 mutant DAX1 counter-screen | shares compounds with DAX1 inh-2 | HEK293 StAR-luciferase, SF-1 AF2 mutant, luminescence | inhibition, % at 6.8 µM | actives 78% (n = 2,400);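 active = inhibition above the mean of all tested compounds plus 3 SD, cut at about 3% in these data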
Of the large screens only hits and unclear results are named; the others gave an inactive call (follow-up assays come after a bar, where shown). Only some compounds are listed: those with a hit (about 4.1% of all), similar ones and a draw of the others.

CN1CCN(c2ccc(-c3cccc(NC(=O)COc4ccccc4)c3)nn2)CC1	hgDAF-12 ag 13.0, DAX1 inh-2 10.2 | DAX1 inh confirm 7.2 | SF1 mutant ctr inactive
CN(C)CCn1c2c(c(SCC(=O)N3CCc4ccccc43)nc1=O)CCCC2	none
O=C(Nc1nc2ncccn2c1-c1ccc(F)c(F)c1)c1ccc(F)cc1	none (no result: DAX1 inh-1)
Cc1ccc2nc(N(CCCN(C)C)C(=O)c3ccc4ncsc4c3)sc2c1	DAX1 inh-2 6.4 | DAX1 inh confirm 10.6 | SF1 mutant ctr 7.8
CC(=O)Nc1cnc(-c2ccc3c(c2)OCO3)cn1	hgDAF-12 ag 12, DAX1 inh-2 4.8 (no result: DAX1 inh-1) | DAX1 inh confirm 9.0 | SF1 mutant ctr 5.7
Cc1cc(NC(=O)c2ccc(NS(=O)(=O)c3ccc(C)c(C)c3)cc2)no1	none (no result: DAX1 inh-1)
CC(=O)C1=C(C)NC(SCC(=O)c2ccc(Cl)cc2)=C(C#N)C1CC(C)C (stereo unspecified)	none
COc1cccc(N2CC(C(=O)Nc3nnc(SCC(=O)Nc4ccc(NC(C)=O)cc4)s3)CC2=O)c1 (stereo unspecified)	none
O=C1CC(c2ccccc2)CC(=O)N1c1ccc(C(F)(F)F)cc1	none
COc1ccc(-c2cc3c(o2)CCCC3OCCN2CCOCC2)cc1 (stereo unspecified)	DAX1 inh-2 4.7 (no result: DAX1 inh-1) | DAX1 inh confirm 5.7 | SF1 mutant ctr 3.0
Oc1c(C2=NCCNC(C(F)(F)F)=C2)ccc2ccccc12	hgDAF-12 ag 19.1, DAX1 inh-2 4.7 | DAX1 inh confirm 6.5 | SF1 mutant ctr 4.6
CCC(=O)Nc1ccc(S(=O)(=O)Nc2ncccn2)cc1	none
C/C(=N\NC(=O)c1ccccc1O)c1ccc(NC(=O)Cc2ccccc2)cc1	DAX1 inh-2 7.2 | DAX1 inh confirm 6.3 | SF1 mutant ctr 3.6
O=C(Nc1ccc(F)cc1F)Nc1ccc(F)cc1F	none
CCOC(=O)Cn1cc(CN2CCS(=O)(=O)N(Cc3ccc(C)cc3)C(C(=O)OC)C2)nn1 (stereo unspecified)	none (no result: DAX1 inh-1)
CN1CC=C(c2ccccc2)N(c2ccccc2)C1=O	none (no result: DAX1 inh-1)
CNC(=O)COC(=O)Cc1ccc(Cl)cc1	none
O=C1N=c2ccccc2=C1c1sc(=S)n(NC(=O)c2cccc(O)c2)c1O	none
O=S(=O)(c1ccccc1)c1nc(-c2cccc(Cl)c2)oc1N1CCOCC1	none
Cc1nc2cc(NC(=O)Nc3nccs3)ccc2n1C	hgDAF-12 ag 11.2, DAX1 inh-2 4.6 | DAX1 inh confirm 14.7 | SF1 mutant ctr 8.5
COc1ccc(OCC(=O)Nc2c3c(nn2-c2ccccc2)CS(=O)(=O)C3)cc1	none
O=C(O)c1cccc(N/N=C/c2ccc(F)c(F)c2)c1	DAX1 inh-2 5.0 | DAX1 inh confirm 11.5 | SF1 mutant ctr 7.2
CCC(=O)Nc1ccc(/C(C)=N/NC(=O)c2c(Br)c(C)nn2C)cc1	none
CCc1cccc2c(C(=O)CN3C(=O)N(C)C4(CCCCC4)C3=O)c[nH]c12	DAX1 inh-2 7.9 | DAX1 inh confirm 10.5 | SF1 mutant ctr inactive
Cc1c[nH]c2cccc(-c3cc4ccccc4o3)c12	none (no result: DAX1 inh-1)
COc1ccc(/C=N/n2cnnc2SCCO)cc1OC	none
COc1ccc(N(CC(=O)NC2CCCC2)C(=O)Cn2nnc(-c3ccc(OC)c(OC)c3)n2)c(OC)c1	none
Cc1cc(C(=O)CSc2nnc(N)s2)c(C)n1C1CC1	DAX1 inh-2 5.6 | DAX1 inh confirm 4.1 | SF1 mutant ctr inactive
CC(NC(=O)c1cc2ccc(C(F)(F)F)cc2nc1N)c1cccc2ccccc12 (stereo unspecified)	none (no result: DAX1 inh-1)
Cc1ccsc1C(=O)NCCc1c[nH]c2ccccc12	DAX1 inh-2 4.6 | DAX1 inh confirm 5.9 | SF1 mutant ctr 2.9
CN1CCN(C(=O)c2cc(COc3ccccc3)on2)[C@@H](c2ccccc2)C1	hgDAF-12 ag 11, ssDAF-12 act 1.1, DAX1 inh-2 5.8 | DAX1 inh confirm 6.0 | SF1 mutant ctr inactive
CN(c1ccc(C(=O)N2CCN(Cc3ccccc3)CC2)cc1)S(=O)(=O)c1ccccc1	none
O=C(CCS(=O)(=O)c1ccccc1)NC1CCCCC1	DAX1 inh-2 4.7 | DAX1 inh confirm 5.8 | SF1 mutant ctr 4.0
Cc1ccc(C)c(NC(=O)CN(C)C(=O)C2CCN(C(=O)Nc3ccccc3)CC2)c1	none
O=C(/C=C/c1cccs1)Nc1nncs1	none
